In PubChem BioAssay (NCATS):
Inconclusive results are not listed. Active and inactive are the calls of the source. Calls follow the shape of the dose curve; as a rule, active = well fitted inhibition curve with a large enough effect; inconclusive = small, poorly fitted or top-dose-only effect; inactive = no such curve, though single readings can be large or run the other way.

experiment: qHTS Screen of the MIPE 4.0 Collection Against Ewings Sarcoma (TC32) (AID 1259256); conditions: TC32 Ewing sarcoma viability, CellTiter-Glo, 48 h; series mostly up to 45.8 µM; viability (percent of control): at the top concentration; also: nearly all actives have a fitted effect of over 45% in size;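 as to viability (percent of control): 100% = DMSO-treated cells and 0% = medium-only wells without cells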
Method in brief: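 Log-phase cells in RPMI with 5% FBS attached for 4 h, then received compounds as a titration for 48 h at 37C, 5% CO2. Viability was read by CellTiter-Glo luminescence and normalized to DMSO and no-cell wells.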
Potency is read from the fitted curve at half-maximal effect.

Structure (SMILES) | viability (percent of control) | Potency
O=c1[nH]c2ccccc2n1CCCN1CCC(n2c(=O)[nH]c3cc(Cl)ccc32)CC1 | 112% (inactive) | –
C[C@@H]1O[C@@H](O[C@H]2C[C@@H](O)[C@]3(CO)[C@H]4[C@H](O)C[C@]5(C)[C@@H](C6=CC(=O)OC6)CC[C@]5(O)[C@@H]4CC[C@]3(O)C2)[C@H](O)[C@H](O)[C@H]1O | – | 0.059 µM (active)
CNC(=O)c1ccc(N2C(=S)N(c3ccc(C#N)c(C(F)(F)F)c3)C(=O)C23CCC3)cc1F | – | 23.5 µM (active)
COC[C@@H](NC(C)=O)C(=O)NCc1ccccc1 | 131% (inactive) | –
CNCC(O)c1ccc(O)cc1 (stereo unspecified) | 122% (inactive) | –
CN(C)CCc1ccc(O)cc1 | 104% (inactive) | –
C[C@@H]1[C@@H](C(=O)C[C@H]2O[C@@H]3O[C@]4(C)CC[C@@H]5[C@H](C)CC[C@@H]([C@H]2C)[C@@]35OO4)O[C@@H]2O[C@]3(C)CC[C@H]4[C@H](C)CC[C@@H]1[C@@]24OO3 | – | 20.9 µM (active)
COc1ccc(C(=O)c2c(C)n(CCN3CCOCC3)c3ccccc23)cc1 | 100% (inactive) | –
C=C(C)[C@H]1Cc2c(ccc3c2O[C@@H]2COc4cc(OC)c(OC)cc4[C@@H]2C3=O)O1 | – | 0.743 µM (active)
Cc1sc2c(c1C)C(c1ccc(Cl)cc1)=N[C@@H](CC(=O)OC(C)(C)C)c1nnc(C)n1-2 | – | 1.32 µM (active)
Fc1ccc(C(OCCN2CCN(CCCc3ccccc3)CC2)c2ccc(F)cc2)cc1 | – | 26.4 µM (active)
Cn1cc(C2=C(c3cn(C4CCN(Cc5ccccn5)CC4)c4ccccc34)C(=O)NC2=O)c2ccccc21 | – | 8.33 µM (active)
O=C(O)C(=O)c1cn(Cc2ccccc2)c2ccc(-c3ccc(OC(F)(F)F)cc3)cc12 | 108% (inactive) | –
CNC(=O)N1N=C(c2ccc(N)cc2)c2cc3c(cc2CC1C)OCO3 (stereo unspecified) | – | 11.8 µM (active)
CC(O)(CS(=O)(=O)c1ccc(F)cc1)C(=O)Nc1ccc(C#N)c(C(F)(F)F)c1 (stereo unspecified) | – | 2.64 µM (active)
COc1ccc2c(c1OC)CN1CCc3cc4c(cc3C1C2)OCO4 (stereo unspecified) | 85.9% (inactive) | –
